TIM10 inh = inhibits growth of TIM10 yeast strain; S. cerevisiae TIM10 strain growth, BacTiter-Glo luminescence, 24 h; inhibition, % at 10 µM; 1.4% of 330,000 active;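 active means inhibition of 40% or more at the single tested concentration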;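 further: wild-type TIM10 isogenic control strain grown at permissive 25 °C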
tim23-1 inh = inhibits growth of tim23-1 mutant yeast | S. cerevisiae tim23-1 growth, BacTiter-Glo luminescence, 24 h | inhibition, % at 20 µM | 1.3% of 330,000 active | AID 463212;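 active means growth inhibition of the mutant yeast at or above 50%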;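 further: temperature-sensitive mutant grown at 25 °C; plate controls were DMSO-treated mutant yeast for no effect and medium wells lacking yeast for full effect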
NALP1 yeast inh = inhibitors of NALP1 inflammasome in yeast; 0.61% of 280,000 active; S. cerevisiae NALP1/ASC/caspase-1 growth, X-gal OD620, 72 h; inhibition, % at 10 µM; AID 2071; in the data active means inhibition mostly above about 24%, no sharp cut-off; inactive means mostly below about 32%
tim10-1 inh = tim10-1 yeast growth inhibition. S. cerevisiae tim10-1 ts strain growth, BacTiter-Glo, 24 h. inhibition, % at 20 µM. 2.2% of 330,000 active. AID 463190;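 active means inhibition of at least 40%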;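 further: mutant grown at 25 °C; 0% = DMSO wells with yeast and 100% = wells holding no yeast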
PfHsp90 yeast 2 = growth inhibition of yeast expressing Plasmodium Hsp90; AID 504621; 0.32% of 310,000 active; inhibition, % at 9.4 µM; S. cerevisiae expressing PfHsp90, BacTiter-Glo ATP, 48 h; yeast lacking PDR1 and PDR3 efflux regulators;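 active means every replicate shows inhibition above about 80%, whatever the replicate mean, limit read from the data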;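 further: 0% = DMSO neutral controls and 100% = 20 µM radicicol positive controls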
NALP3 yeast inh = inhibitors of NALP3 inflammasome in yeast. Yeast reconstituted NLRP3/ASC/caspase-1, beta-gal luminescence, 24 h. inhibition, % at 10 µM. 0.39% of 330,000 active. AID 2825;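 active means inhibition of 50% or more; inactive means inhibition below 50%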;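 further: plate controls were induced DMSO wells for no effect and uninduced yeast grown without galactose for full effect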
tim10-1 conf = tim10-1 yeast growth inhibition, confirmed; shares compounds with tim10-1 inh; S. cerevisiae tim10-1 ts strain growth, BacTiter-Glo, 24 h; inhibition, % at 20 µM; 56% of 7,400 active; AID 463213;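 active means inhibition of yeast growth at or above a set limit in either of two repeat tests at 20 µM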;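 further: tim10-1 mutant grown at permissive 25 °C to find synthetic lethal compounds; 0% = DMSO yeast wells and 100% = medium wells without yeast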
The depositor's hits bear a star; . = not tested or not shown. In the library only some 4.2% were active in any assay of this set; here they are far more common.

SMILES	TIM10 inh	tim23-1 inh	NALP1 yeast inh	tim10-1 inh	PfHsp90 yeast 2	NALP3 yeast inh	tim10-1 conf
Cc1cccc(NC(=O)CCCN=C2NS(=O)(=O)c3ccccc32)c1C	0	16	.	5	9	9	.
CCN1CCN(c2ccc(S(=O)(=O)N3CCOCC3)cc2NC(=O)c2ccc(F)cc2Cl)CC1	-3	-1	.	-9	-9	-2	.
CCN(CC)C(c1ccc(C)cc1)c1nnnn1C1CCCCC1 (centres undefined)	36	47	36	44*	.	26	29
CCOC(=O)N1CCC(n2c(SCC(=O)NCc3ccccc3)nc3ccccc3c2=O)CC1	25	32	-10	43*	1	10	21
CC(C)(C)c1cc(CCC(=O)NNC(=S)NC(=O)c2ccccc2)cc(C(C)(C)C)c1O	25	28	13	46*	-1	18	31*
CCCCCCCCS(=O)c1sc2nc3c(cc2c1N)CCCC3 (centres undefined)	28	43	.	42*	.	3	50*
O=C(COC(=O)C1(c2ccc(Cl)cc2)CCCC1)Nc1ncc(C(F)(F)F)cc1Cl	10	24	15	42*	-20	-5	10
COc1cccc(CSc2nnc(-c3ccc(F)cc3)o2)c1	-6	11	18	4	9	24	.
O=C(COC(=O)c1cc(=O)[nH]c2ccccc12)NC(=O)c1ccccc1	6	-10	.	18	29	17	.
Cc1ccc(OCCN2CCN(c3ncnc4sc(C)c(C)c34)CC2)cc1	33	36	-5	47*	8	13	31
COc1ccc(-c2cc(=O)oc3cc(OC(=O)C4CCCCC4)c(Cl)cc23)cc1	38	37	12	44*	-61	-15	36*
COc1ccc(-c2cc(C)no2)cc1S(=O)(=O)N(C)c1ccc(C)cc1	-22	37	14	45*	-8	19	-32
O=C(CSc1ccc(C(F)(F)F)cn1)Nc1ccccc1	2	6	11	-11	26	6	.
O=C(c1cc2c(s1)CCCC2)N1CCN(S(=O)(=O)c2ccccc2C(F)(F)F)CC1	13	35	3	41*	-22	13	29
O=C1C=C(c2cc(F)ccc2F)C[C@@H](c2ccc(F)cc2)C1	-15	25	.	5	-5	8	.
CCc1nc(NC(=O)Cc2csc(C)n2)sc1C(=O)OC	5	20	-1	33	-5	2	.
Nc1ccccc1Nc1cc(-c2ccccc2)nn1-c1cccc(Cl)c1	20	48	25	44*	34	22	16
CCOc1ccc(C(c2c(NC(=O)c3ccccc3)sc(C)c2C)N2CCN(CCO)CC2)cc1 (centres undefined)	25	26	40	29	-4	-2	.
COc1cccc(N(CC(=O)NCCSCc2ccc(Cl)cc2)S(C)(=O)=O)c1	14	27	17	21	-26	7	.
Cc1nc(N2CCN(C(=O)COc3ccccc3)CC2)c2c(C)c(C)sc2n1	39	27	3	41*	2	12	27
O=C(CSc1ccccc1)N1CCN(C(=O)c2ccco2)CC1	10	9	-27	9	26	5	.
Cc1c(C)n(C)c2ccc(C(=O)Nc3cccc4ccccc34)cc12	24	38	9	43*	-19	25	32*
CC(C)c1cc(-c2n[nH]c(=S)n2Cc2ccccc2)cs1	29	35	12	47*	2	33	27
Cc1ccc(NC(=O)c2ccc([N+](=O)[O-])o2)c(C)c1	40	49	6	40*	-9	18	53*
O=C(Nc1ccc(Cl)cc1)[C@@H]1[C@@H]2C(=O)N(c3ccc(Cl)cc3Cl)C(=O)[C@@H]2[C@H]2C=CC=NN21	14	31	15	45*	.	-9	27
CC(C)CN(C)C(=O)CCc1nnc(Cc2ccc(-c3ccccc3)cc2)o1	24	-2	14	29	4	4	.
COC(=O)C1(CC2CC(c3ccccc3)=NO2)CCN(C(=O)OC(C)(C)C)CC1 (centres undefined)	10	27	.	29	.	3	.
Cc1ccc(-n2c(CNc3cccc(Cl)c3)n[nH]c2=S)cc1	18	20	-20	25	-13	20	.

Screening results (PubChem)
